Measured values as given in PubChem BioAssay (Tox21).
Records with an inconclusive call do not appear. Where a call stands in place of a potency, no number is given. Calls of active or inactive are those of the source. The call rests on the fitted dose curve.

test: qHTS assay for small molecule disruptors of the mitochondrial membrane potential - cell viability (AID 720634); settings: HepG2 viability, ATP luminescence (CellTiter-Glo), 1 h; series mostly up to 83.2 µM; further: nearly all actives have a fitted effect of over 20% in size
Source text: U.S. Tox21 Program National Center for Advancing Translational Sciences [NCATS] NIH Chemical Genomics Center [NCGC] U.S. Environmental Protection Agency [EPA] National Institutes of Environmental Health Sciences [NIEHS] National Toxicology Program [NTP] U.S. Food and Drug Administration [FDA] Tox21 Assay Overview: Mitochondrial membrane potential (MMP), one of the parameters for mitochondrial function, is generated by mitochondrial electron transport chain that creates an electrochemical gradient by a series of redox reactions. This gradient drives the synthesis of ATP, a crucial molecule for various cellular processes. Measuring MMP in living cells is commonly used to assess the effect of chemicals on mitochondrial function; decreases in MMP can be detected using lipophilic cationic fluorescent dyes. […] The dye accumulates in the mitochondria of healthy cells as aggregates, with red fluorescence. The mitochondrial potential decreases and the dye could not accumulate in the mitochondria and remains in the cytoplasm in monomers, with green fluorescence. In addition to the mitochondrial potential assay, these cells were also used to test the cytotoxicity by determining the cell viability in the culture based on the quantitation of ATP present. The cytotoxicity was measured in the same assay well of MMP assay.
Tox21 Assay Protocol Summary: 2,000 HepG2 cells in 5 uL/well were dispensed into black, clear-bottom 1536-well plates using a Multidrop Combi (Thermo Scientific) dispenser. The assay plates were incubated for an overnight at 37 C to allow cells to attach to the wells, followed by the transfer of 23 nL compound or DMSO vehicle by a pin tool (Kalypsys). The plates were incubated for 1 hr at 37 C and 5% CO2, followed by the addition of 5 uL of 2X m-MPI dye into each well using Flying Reagent Dispenser (Aurora Discovery) and then CellTiter-Glo reagent was added at 4 uL/well and incubated 30 min at room temperature. Then luminescence intensity was quantified on a ViewLux CCD-based plate reader.
Potency means the concentration at half of the fitted maximal effect.

Row | SMILES | Potency
1 | C(CCOCC1CO1)COCC1CO1 (stereo not given) | inactive
2 | N#CC(O)c1ccccc1 (stereo not given) | inactive
3 | COC(=O)C(c1ccccc1)C1CCCCN1 (stereo not given) | inactive
4 | CN1C(=S)CN=C(c2ccccc2)c2cc(Cl)ccc21 | inactive
5 | CNC(=O)Oc1cccc(C(C)C)c1 | inactive
6 | CNC(=O)O/N=C(\C)SC | inactive
7 | Nc1ccccc1Cl | inactive
8 | COc1ccc2c(c1OC)CN1CCc3cc4c(cc3C1C2)OCO4 (stereo not given) | inactive
9 | CN1CCN(C(=O)O[C@H]2c3nccnc3C(=O)N2c2ccc(Cl)cn2)CC1 | inactive
10 | CC(C=O)Cc1ccc2c(c1)OCO2 (stereo not given) | inactive
11 | COP(N)(=S)Oc1ccccc1C(=O)OC(C)C (stereo not given) | inactive
12 | CCOP(=S)(OCC)Oc1ncn(-c2ccccc2)n1 | inactive
13 | CNCC(=O)c1ccc(O)c(O)c1 | inactive
14 | Nc1cc2c3c(c1)C(c1ccccc1)=N[C@@H](NC(=O)c1cccnc1)C(=O)N3CC2 | inactive
15 | O=CNC(N1CCN(C(NC=O)C(Cl)(Cl)Cl)CC1)C(Cl)(Cl)Cl (stereo not given) | inactive
16 | CSc1nc(N=[N+]=[N-])nc(NC(C)C)n1 | inactive
17 | O=C(NCO)NCO | inactive
18 | [Cl][Sn]([Cl])([Cl])[Cl] | inactive
19 | O=[N+]([O-])c1ccc2c3c(cccc13)CC2 | inactive
20 | COc1ncc(F)c2nc(S(=O)(=O)Nc3c(F)cccc3F)nn12 | inactive

Row | SMILES | Potency
21 | CCC(C)(C)c1cc(-n2nc3ccccc3n2)c(O)c(C(C)(C)CC)c1 | inactive
22 | CCCSP(=O)(OCC)Oc1ccc(Br)cc1Cl (stereo not given) | 16.7 µM (active)
23 | CCc1cc2c(s1)-n1c(C)nnc1CN=C2c1ccccc1Cl | inactive
24 | C=CC1CC=CCC1 (stereo not given) | inactive
25 | N#Cc1c(Cl)cccc1Cl | inactive
26 | CC(=O)C(Cl)Cl | inactive
27 | CN(C)CCc1ccc(O)cc1 | inactive
28 | CCCCP(CCCC)CCCC | inactive
29 | C[N+](C)=CCl | inactive
30 | O=NN1CCCCC1 | inactive
31 | BrCCCCCCBr | inactive
32 | CC(C)COP(=O)(OCC(C)C)OCC(C)C | inactive
33 | COC(C)(C)C | inactive
34 | CNNC | inactive
35 | CCSC(=O)N(CC)C1CCCCC1 | inactive
36 | CCN(CC)CCOC(=O)C(C)(c1ccccc1)c1ccccc1 | inactive
37 | CC(Oc1ccc(Oc2ncc(C(F)(F)F)cc2Cl)cc1)C(=O)O (stereo not given) | inactive
38 | Nc1cc(Cl)ccc1O | inactive
39 | CCCCOC(=O)c1ccccc1C(=O)O | inactive
40 | CS(=O)(=O)c1cc(C(F)(F)F)ccc1C(=O)c1cnoc1C1CC1 | inactive
